# VCAM1 pot: potentiators of TNFa-induced VCAM1 expression, primary screen, imaging, HUVEC, TNFa stimulus, immunofluorescence; HUVEC TNFa-stimulated VCAM-1 immunofluorescence, high-content imaging; scaled per plate to unstimulated/TNFa-only wells; activation, % at 2 µM; actives 0.19% (n = 93,000);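 active = activation above the screen mean plus 3 SD, with well images confirming the hit on visual review, cut at about 28% in these data, passing the limit was not always enough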;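 also: signal is the number of cytoplasmic VCAM-1 stained grains per positive cell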
# VCAM1 pot confirm: potentiators of TNFa-induced VCAM1 expression, confirmation, imaging, HUVEC, triplicate retest; shares compounds with VCAM1 pot; HUVEC TNFa-stimulated VCAM-1 immunofluorescence imaging; activation, % at 2 µM; 230 tested, under 10 active; AID 1034, 2008;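 active = activation above 30% in triplicate retests at 2 µM, then confirmed by visual review of the well images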;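 also: scaled per plate between unstimulated and TNFa-stimulated DMSO control wells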
# Active calls of the source: *; ? = inconclusive. Shown is part of a subset that was picked to be rich in hits.
SMILES,VCAM1 pot,others
O=C(N/N=C/C(Cl)=C\c1ccccc1)c1cnccn1,62.9*,VCAM1 pot confirm=-17.3
CCOC(=O)CC(=O)CSc1ccc2nnc(-c3ccc(F)cc3)n2n1,-1.2,
O=C(c1cccs1)N1CCC(c2nc3c(nnn3Cc3ccccc3)c(=O)[nH]2)CC1,-5.9,
c1ccc(-c2cc(N3CCCCCC3)n[nH]2)cc1,13.4,
CCCCCn1nc(C)c2c(C)cc(=O)[nH]c21,16.6,
COC(=O)C(CC(C)C)NC(=O)c1ccc(F)cc1 (stereo unspecified),8.5,
Cc1nc(SCC#N)c2c(C)c(C)sc2n1,-2.9,
O=C(CSc1nnc(Cc2cccs2)n1-c1ccccc1)NCc1ccc2c(c1)OCO2,14.6,
CCOC(=O)Cc1csc(NC(=O)CSc2nnnn2-c2ccc(C)cc2C)n1,-2.9,
CCOC(=O)c1nnn(CC(=O)N2N=C(c3ccccc3)CC2c2ccccc2)c1C(=O)OCC (stereo unspecified),16.6,
Nn1c(SCC(=O)N2CCOCC2)nnc1-c1ccco1,-9.1,
CCOc1ccc(-c2nc(C#N)c(NC3CC3)o2)cc1,-2.1,
CCOC(=O)Cc1csc(NC(=O)COc2ccccc2OCC)n1,4.2,
O=C(Nc1cnn(Cc2ccc(Cl)c(Cl)c2)c1)C12CC3CC(CC(C3)C1)C2,-18.5,
C=CCn1c(SC(C)C(=O)NC2(C#N)CCCCC2)nnc1-c1ccc(OC)cc1 (stereo unspecified),15.7,
CC(C)C(=O)Nc1ccc(C(=O)NNC(=O)NC2CCCCC2)cc1,-36.1,
O=C(NCc1ccco1)c1ccc(CS(=O)(=O)Cc2ccc(Cl)cc2)o1,-92.8,
CCc1nnc(SCC(=O)N2CCCc3ccccc32)nc1CC,?,VCAM1 pot confirm=-22.0
CCOC(=O)CC(=O)CSc1nc2c(C)c(C)ccc2cc1C,51.3*,VCAM1 pot confirm=-9.7
O=C(N/N=C/C(Br)=C/c1ccccc1)c1n[nH]c2c1CCC2,-90.8,
CCCCCC1CC(CC(C)C(=O)Nc2nncs2)C(=O)O1 (stereo unspecified),6.4,
O=C(Oc1ccc2ccccc2c1)c1ccccc1,3.8,
COC(=O)C(C)Oc1ccc2c3c(c(=O)oc2c1)CCCCC3 (stereo unspecified),-40.0,
CCCSC1=C(C#N)C(c2cccnc2)C(C(=O)OCC)=C(c2ccccc2)N1 (stereo unspecified),18.1,
N#CCCNC(=O)CCN1CCOCC1,-2.1,
SMILES,VCAM1 pot,others
Cc1cc(C)n(-c2nc(-c3cccc(Cl)c3)cs2)n1,-89.9,
CC(NC(=O)CN1C(=O)NC(Cc2ccccc2)(Cc2ccccc2)C1=O)C12CC3CC(CC(C3)C1)C2 (stereo unspecified),-0.6,
O=C(CCS(=O)(=O)c1ccc(Br)s1)NCc1ccc2c(c1)OCO2,7.1,
O=S(=O)(NCCc1ccncc1)c1cc(Br)ccc1F,-11.9,
S=C(Nc1ccccc1)Nc1cc(Cl)ccc1Oc1ccccc1,2.2,
CCOC(=O)c1cc(-c2ccccc2)sc1NC(=S)Nc1cccc(C)n1,-4.4,
CCOC(=O)CCN(Cc1cccs1)S(=O)(=O)c1ccc(Cl)cc1,-8.5,
CCOC(=O)c1ccc(Nc2c(CC)c(C)nc3ncnn23)cc1,?,VCAM1 pot confirm=-8.0
COC(=O)c1ccccc1NC(=O)c1cc(-c2ccc(OC)c(OC)c2)on1,1.4,
CCS(=O)(=O)N1CCC(C(=O)OCC(=O)c2ccc(Br)cc2)CC1,1.0,
CCOc1ccc(C=O)cc1CN1CCCCC1,-94.8,
O=C(Nc1ccc2c(c1)CCC2)c1cnccn1,5.7,
COc1ccc(CCC(C)NC2C3CC4CC(C3)CC2C4)cc1 (stereo unspecified),-1.4,
CCOC1=NC(C(=O)O)c2ccccc2/C(=C(/C)Cl)N1 (stereo unspecified),-92.4,
COCCNC(=O)CC(c1ccccc1)c1ccccc1,10.7,
CCCN1C(=O)SC(CC(=O)Nc2ccc(C)cc2)C1=O (stereo unspecified),31.9,
CCN(CC)c1ccc(NC(=O)c2ccc(Br)o2)c(C)c1,8.0,
COc1ccccc1N(CC(=O)NCCSc1ccccc1)S(C)(=O)=O,?,VCAM1 pot confirm=-1.4
O=C(c1cn(-c2ccccc2)nc1-c1cccs1)N1CCN(c2ccccn2)CC1,-5.7,
CCOC(=O)Cc1csc(/C(=N/O)C(N)=O)n1,11.9,
O=C(NC1CCCCC1)C1CCCN1S(=O)(=O)c1cccc2nsnc12 (stereo unspecified),-1.2,
Cc1cccc(/C(N)=N/OC(=O)c2ccco2)c1,2.5,
O=S(=O)(NCc1ccco1)c1ccc(S(=O)(=O)N2CCCCC2)cc1,-4.1,
COC(=O)c1sccc1NC(=O)c1ccc(Br)s1,-52.6,
CSc1nc(C)cc(OCC(=O)n2nc(C)cc2C)n1,7.9,
SMILES,VCAM1 pot,others
Cn1c(/C=N/n2cnnc2)nc2ccccc21,?,VCAM1 pot confirm=-6.5
CC(C)(C)n1[nH]c2c3c(ccc2c1=O)C(=O)c1ccccc1C3=O,37.0*,VCAM1 pot confirm=-3.7
COCc1nc2ccccc2n1CCCOc1ccccc1,?,VCAM1 pot confirm=-15.5
CC1CC(NC(=O)Cc2ccc(Br)cc2)CC(C)(C)C1 (stereo unspecified),10.0,
O=C(Cc1ccc(Cl)cc1)Nc1ccc(N2CCN(C(=O)c3ccco3)CC2)c(Cl)c1,-7.1,
COc1ccc(NC2CC(=O)NC2=O)cc1 (stereo unspecified),-5.9,
CCN(C(=O)c1cc2cccc(OC)c2oc1=O)C1CCCCC1,7.9,
CCOC(=O)C1=C(C)NC(C)=C(C(=O)OCC)C1C(=O)OC1CCOC1=O (stereo unspecified),-6.8,
Cc1c(C(C)NC(=O)Nc2ccc(F)cc2F)cnn1C (stereo unspecified),25.3,
CN(C(=O)c1ccc(Cl)cc1)C1=CCCCC1CCC#N (stereo unspecified),2.3,
CN1CCN(c2ccccc2NC(=O)c2ccc(OCc3ccccc3)cc2)CC1,7.3,
Cc1cccc(NS(=O)(=O)c2ccc(C)c(C(=O)OCC(=O)Nc3cc(C)on3)c2)c1,-5.6,
O=C(O)C1C2CCC(O2)C1C(=O)NCc1ccncc1 (stereo unspecified),0.7,
CCNc1nc(NCc2ccccc2)nc(Oc2ccc(=O)[nH]n2)n1,-4.2,
Cc1cccc(C)c1NS(=O)(=O)c1ccc(F)cc1,-0.2,
Cc1nc2sc(C(c3ccc(Cl)cc3)N3CC(C)OC(C)C3)c(O)n2n1 (stereo unspecified),-36.5,
CN(Cc1ccccc1)S(=O)(=O)c1ccc(NC(=S)NC(=O)C2CCCC2)cc1,-47.9,
CCCCCOC(=O)Cn1c(SCC(=O)Nc2ccccc2)nc2c1c(=O)[nH]c(=O)n2C,1.2,
O=C(CN1CCCCCC1)Nc1ccc(Br)cc1,33.6*,VCAM1 pot confirm=-7.3
O=c1c(Cl)c(NCCO)ncn1-c1ccccc1,-9.0,
CCOc1cccc(C(=O)Nc2ccc3oc(Cc4ccc(Cl)cc4)nc3c2)c1,-23.7,
CCCOC(=O)Nc1cc(OC)c(Cl)cc1OC,-5.4,

# Compound activity deposited in PubChem by Columbia University Molecular Screening Center.
